Laboratory results from PubChem BioAssay (NCI).
The panel holds about 83,000 compounds, 20% with a hit somewhere; the sample as a whole holds those more often.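 96-well plates, one dose, 48 hours. Percent growth reported; active if below 10.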 Activity calls are given as the source filed them.

How the values were obtained:
Experiment in all cases: NCI-60 one-dose screen, 48 h (100 = growth as untreated, 0 = no growth, -100 = all killed)
Details in all cases: 10 µM
DU-145 prostate = system: DU-145 prostate
K-562 leukemia = system: K-562 leukemia
MALME-3M melanoma = system: MALME-3M melanoma
MDA-MB-231 breast = system: MDA-MB-231 breast
RXF 393 renal = system: RXF 393 renal
SF-268 CNS = system: SF-268 CNS
SF-295 CNS = system: SF-295 CNS
SF-539 CNS = system: SF-539 CNS
UACC-257 melanoma = system: UACC-257 melanoma
M14 melanoma = system: M14 melanoma
HCT-15 colon = system: HCT-15 colon
HT29 colon = system: HT29 colon
SNB-75 CNS = system: SNB-75 CNS
SNB-19 CNS = system: SNB-19 CNS
U251 CNS = system: U251 CNS
PC-3 prostate = system: PC-3 prostate
SK-MEL-5 melanoma = system: SK-MEL-5 melanoma
LOX IMVI melanoma = system: LOX IMVI melanoma
UACC-62 melanoma = system: UACC-62 melanoma
SK-MEL-28 melanoma = system: SK-MEL-28 melanoma

Measured: growth

Oc1cccc(-c2nc3sccn3c2-c2ccncn2)c1
active: MALME-3M melanoma -8.47%
inactive: DU-145 prostate 106% | K-562 leukemia 90% | MDA-MB-231 breast 81.4% | RXF 393 renal 67.3% | SF-268 CNS 106% | SF-295 CNS 101% | SF-539 CNS 98.8% | UACC-257 melanoma 31% | M14 melanoma 19.4% | HCT-15 colon 93.2% | HT29 colon 54.8% | SNB-75 CNS 39.4% | SNB-19 CNS 111% | U251 CNS 114% | PC-3 prostate 84.6% | SK-MEL-5 melanoma 90.6% | LOX IMVI melanoma 36.2%

Nc1ccn(Cc2nnc(CCC(=O)c3nc4ccccc4[nH]3)o2)c(=O)n1
inactive: DU-145 prostate 98.4% | K-562 leukemia 79.8% | MALME-3M melanoma 90.9% | MDA-MB-231 breast 87.3% | RXF 393 renal 98.5% | SF-268 CNS 95.8% | SF-295 CNS 79.8% | SF-539 CNS 86.8% | UACC-257 melanoma 101% | M14 melanoma 89.8% | HCT-15 colon 89.2% | HT29 colon 89.5% | SNB-75 CNS 67.5% | SNB-19 CNS 91% | U251 CNS 85.6% | PC-3 prostate 77% | SK-MEL-5 melanoma 68.9% | UACC-62 melanoma 66.2% | LOX IMVI melanoma 53.9% | SK-MEL-28 melanoma 104%

COc1cccc(N=Nc2cccc(OC)c2)c1
inactive: DU-145 prostate 112% | K-562 leukemia 87.8% | MALME-3M melanoma 101% | MDA-MB-231 breast 84% | RXF 393 renal 91.2% | SF-268 CNS 103% | SF-295 CNS 92.8% | SF-539 CNS 95.4% | UACC-257 melanoma 90.9% | M14 melanoma 90.7% | HCT-15 colon 91.1% | HT29 colon 94.9% | SNB-75 CNS 102% | SNB-19 CNS 97% | U251 CNS 79.4% | PC-3 prostate 67.7% | SK-MEL-5 melanoma 99.1% | LOX IMVI melanoma 96.7% | SK-MEL-28 melanoma 99.6%

Clc1nc2ccc(Br)cc2cc1-c1nc2ccccc2[nH]1
inactive: DU-145 prostate 99.4% | K-562 leukemia 86.1% | MALME-3M melanoma 97.2% | MDA-MB-231 breast 64.6% | RXF 393 renal 10.6% | SF-268 CNS 59.3% | SF-295 CNS 86.7% | SF-539 CNS 107% | UACC-257 melanoma 102% | M14 melanoma 105% | HCT-15 colon 92.3% | HT29 colon 106% | SNB-75 CNS 42.4% | SNB-19 CNS 91% | U251 CNS 81% | PC-3 prostate 39.6% | SK-MEL-5 melanoma 84.7% | UACC-62 melanoma 90.9% | LOX IMVI melanoma 69.5% | SK-MEL-28 melanoma 105%

COc1cc(-c2nc3ccccc3o2)cc(CN2CCCCC2)c1O
inactive: DU-145 prostate 12.9% | K-562 leukemia 32.7% | MALME-3M melanoma 28.9% | MDA-MB-231 breast 70.9% | RXF 393 renal 94.8% | SF-268 CNS 68.2% | SF-295 CNS 32.5% | SF-539 CNS 83.5% | UACC-257 melanoma 75.2% | M14 melanoma 34.9% | HCT-15 colon 41.4% | HT29 colon 87.2% | SNB-75 CNS 57.6% | SNB-19 CNS 83.3% | U251 CNS 47.5% | PC-3 prostate 41.8% | SK-MEL-28 melanoma 59.5%
active: SK-MEL-5 melanoma -83.3% | LOX IMVI melanoma -18.6%

COc1cc(/C=C/c2cc(/C=C/c3ccc(O)c(OC)c3)[nH]c(=O)n2)ccc1O
inactive: DU-145 prostate 80.4% | K-562 leukemia 42% | MALME-3M melanoma 53.6% | MDA-MB-231 breast 54.2% | RXF 393 renal 23.7% | SF-268 CNS 48.2% | SF-295 CNS 92.8% | SF-539 CNS 69% | UACC-257 melanoma 62.5% | M14 melanoma 75.5% | HCT-15 colon 81.8% | SNB-75 CNS 44.3% | SNB-19 CNS 82.6% | U251 CNS 55.6% | PC-3 prostate 61% | SK-MEL-5 melanoma 70.7% | UACC-62 melanoma 63.3% | LOX IMVI melanoma 49% | SK-MEL-28 melanoma 50.9%
active: HT29 colon -6.41%

N#CCc1csc(Cc2ccccc2)n1
inactive: DU-145 prostate 108% | K-562 leukemia 103% | MALME-3M melanoma 101% | MDA-MB-231 breast 114% | RXF 393 renal 119% | SF-268 CNS 100% | SF-295 CNS 106% | SF-539 CNS 104% | UACC-257 melanoma 94.5% | M14 melanoma 101% | HCT-15 colon 109% | HT29 colon 98% | SNB-75 CNS 101% | SNB-19 CNS 101% | U251 CNS 103% | PC-3 prostate 109% | SK-MEL-5 melanoma 102% | UACC-62 melanoma 103% | LOX IMVI melanoma 95.9% | SK-MEL-28 melanoma 108%

CC(CN(C)C)Oc1ccc(OC(C)CN(C)C)c2c1C(=O)c1ccccc1C2=O (stereo unspecified)
inactive: DU-145 prostate 46.1% | K-562 leukemia 24.5% | MALME-3M melanoma 67.6% | MDA-MB-231 breast 40.9% | RXF 393 renal 59.2% | SF-268 CNS 47.8% | SF-295 CNS 48.2% | SF-539 CNS 51% | UACC-257 melanoma 72.8% | M14 melanoma 56.6% | HCT-15 colon 88.2% | HT29 colon 20.8% | SNB-75 CNS 54.9% | SNB-19 CNS 37.2% | U251 CNS 30.1% | PC-3 prostate 38.3% | SK-MEL-5 melanoma 69.1% | LOX IMVI melanoma 27.4% | SK-MEL-28 melanoma 96%

O=C1/C(=C/c2ccc3c(c2)OCO3)SC(=S)N1C1c2ccccc2Oc2ccccc21
inactive: DU-145 prostate 99.7% | K-562 leukemia 99.5% | MALME-3M melanoma 80.1% | MDA-MB-231 breast 96% | RXF 393 renal 103% | SF-268 CNS 98.1% | SF-295 CNS 97.8% | SF-539 CNS 94.3% | UACC-257 melanoma 112% | M14 melanoma 93.5% | HCT-15 colon 93% | HT29 colon 117% | SNB-75 CNS 89.2% | SNB-19 CNS 96.8% | U251 CNS 113% | PC-3 prostate 93.1% | SK-MEL-5 melanoma 97.2% | LOX IMVI melanoma 89.1% | SK-MEL-28 melanoma 96.3%

OCC1OC(n2ccc3c(NO)ncnc32)C(O)C1O (stereo unspecified)
active: DU-145 prostate -16.6% | K-562 leukemia -11.4% | MALME-3M melanoma -69.2% | MDA-MB-231 breast -20% | RXF 393 renal -32.7% | SF-268 CNS -14.3% | SF-295 CNS -15.4% | SF-539 CNS -44% | UACC-257 melanoma -57.3% | M14 melanoma -89.7% | HCT-15 colon -37.6% | HT29 colon -1.97% | SNB-75 CNS -24.2% | SNB-19 CNS -0.974% | U251 CNS 0.0054% | PC-3 prostate -7.72% | SK-MEL-5 melanoma -90.8% | UACC-62 melanoma -88.8% | LOX IMVI melanoma -45.3% | SK-MEL-28 melanoma -47.5%

COc1ccc(N=Nc2cc(OC)c(OC)c(OC)c2)cc1
inactive: DU-145 prostate 97.3% | K-562 leukemia 69.4% | MALME-3M melanoma 77.9% | MDA-MB-231 breast 89.4% | RXF 393 renal 86% | SF-268 CNS 91.3% | SF-295 CNS 83.6% | SF-539 CNS 82.6% | UACC-257 melanoma 84.9% | M14 melanoma 74.3% | HCT-15 colon 82% | HT29 colon 69.1% | SNB-75 CNS 78.7% | SNB-19 CNS 89% | U251 CNS 79.5% | PC-3 prostate 67.2% | SK-MEL-5 melanoma 80% | LOX IMVI melanoma 79% | SK-MEL-28 melanoma 92%

COc1ccc(-c2csc(NC(=O)c3ccc(Cc4n[nH]c(=O)c5cccnc45)cc3)n2)cc1
inactive: DU-145 prostate 108% | K-562 leukemia 82.9% | MALME-3M melanoma 86.8% | MDA-MB-231 breast 79.7% | RXF 393 renal 72.4% | SF-268 CNS 97.1% | SF-295 CNS 86.6% | SF-539 CNS 87.1% | UACC-257 melanoma 94.5% | M14 melanoma 103% | HCT-15 colon 85.8% | HT29 colon 104% | SNB-75 CNS 82.6% | SNB-19 CNS 89.8% | U251 CNS 99.1% | PC-3 prostate 77.9% | SK-MEL-5 melanoma 85.7% | UACC-62 melanoma 74.5% | LOX IMVI melanoma 90.3% | SK-MEL-28 melanoma 95.2%

O=C(O)c1cc([N+](=O)[O-])ccc1Oc1ccccc1
inactive: DU-145 prostate 104% | K-562 leukemia 116% | MALME-3M melanoma 81.3% | MDA-MB-231 breast 97.3% | RXF 393 renal 107% | SF-268 CNS 97.3% | SF-295 CNS 101% | SF-539 CNS 94.6% | UACC-257 melanoma 96.8% | M14 melanoma 106% | HCT-15 colon 95.4% | HT29 colon 90.8% | SNB-75 CNS 98.1% | SNB-19 CNS 98.4% | U251 CNS 95.9% | PC-3 prostate 89.2% | SK-MEL-5 melanoma 84.6% | LOX IMVI melanoma 93.1% | SK-MEL-28 melanoma 107%

CC[C@@H](C(=O)[C@@H](C)[C@@H](O)[C@H](C)[C@@H]1O[C@@H]([C@@H](CC)C(=O)N(CC)CC)CC[C@@H]1C)C1O[C@]2(C=CC(=O)[C@]3(CC[C@@](C)([C@H]4CC[C@](O)(CC)[C@H](C)O4)O3)O2)[C@H](C)C[C@@H]1C (stereo partly specified)
active: MALME-3M melanoma -27.3% | SF-295 CNS 4.86% | U251 CNS 6.72% | PC-3 prostate 7.83% | SK-MEL-5 melanoma -42.9%
inactive: DU-145 prostate 68.5% | K-562 leukemia 19.3% | MDA-MB-231 breast 25.8% | RXF 393 renal 28.2% | SF-268 CNS 46.4% | SF-539 CNS 44.8% | UACC-257 melanoma 19.8% | M14 melanoma 13.6% | HCT-15 colon 11% | HT29 colon 13.1% | SNB-75 CNS 30.2% | SNB-19 CNS 23.4% | LOX IMVI melanoma 34.3% | SK-MEL-28 melanoma 19.5%

CCN(CC)CCNc1ccc(C)c2sc3cc(Cl)ccc3c(=O)c12
active: K-562 leukemia -51% | MALME-3M melanoma -26.4% | MDA-MB-231 breast -15.9% | UACC-257 melanoma -28.2% | M14 melanoma -64.9% | HT29 colon -25% | UACC-62 melanoma -67% | LOX IMVI melanoma -84.5% | SK-MEL-28 melanoma -59.3%
inactive: DU-145 prostate 43.5% | RXF 393 renal 12.9% | SF-268 CNS 47% | SF-295 CNS 70% | SF-539 CNS 66.3% | HCT-15 colon 26.6% | SNB-75 CNS 59.8% | SNB-19 CNS 47% | U251 CNS 16.5% | PC-3 prostate 34.9% | SK-MEL-5 melanoma 14.1%

Cc1ccc(/C=C2/C(=O)N(C)c3ccc(S(=O)(=O)Nc4ccc(C(C)(C)C)cc4)cc32)s1
active: SNB-75 CNS -9.41%
inactive: DU-145 prostate 87.3% | K-562 leukemia 79.8% | MALME-3M melanoma 57.6% | MDA-MB-231 breast 35.2% | RXF 393 renal 41.8% | SF-268 CNS 67.4% | SF-295 CNS 88% | SF-539 CNS 23% | UACC-257 melanoma 85.7% | M14 melanoma 83.1% | HCT-15 colon 83.8% | HT29 colon 75.7% | SNB-19 CNS 66.6% | U251 CNS 62.6% | PC-3 prostate 56.6% | SK-MEL-5 melanoma 89.4% | UACC-62 melanoma 74.9% | LOX IMVI melanoma 58.1% | SK-MEL-28 melanoma 81.8%
